The results in this text go back to PubChem BioAssay (NCI).

Each structure is given as a SMILES string. This is part of a sample that, as a whole, favours compounds with a hit. Of some 83,000 tested, about 20% had one in any assay.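 Activity criterion: percent growth below 10, measured after cells in 96-well plates were exposed to a single compound concentration for 48 hours.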 Unmarked numbers belong to inactive results. Calls of active or inactive are those of the source.

Some test systems named below: NCI-H23 lung; NCI-H226 lung; NCI-H322M lung; HOP-62 NSCLC; NCI-H460 lung; HOP-92 NSCLC; NCI-H522 lung; A549/ATCC NSCLC; 786-0 renal; COLO 205 colon.
Experiment in all cases: NCI-60 one-dose screen, 48 h (100 = growth as untreated, 0 = no growth, -100 = all killed)
What all share (settings): 10 µM unless noted

As for `Nc1nc(Nc2ccc(F)cc2)nn1C(=O)c1cc(Cl)ccc1Cl`, the growth in the assay with NCI-H23 lung is 71.9%; with NCI-H226 lung, 80.9%; with NCI-H322M lung, 66.4%; in the assay with HOP-62 NSCLC it was 85.4%; with NCI-H460 lung, 69.4%; in the assay with HOP-92 NSCLC it was 75.1%. The growth in the assay with NCI-H522 lung was 87.8%; with A549/ATCC NSCLC, 75.2%; in the assay on 786-0 renal, 72.9%; in the assay with COLO 205 colon, 83.8%.
As to `O=C(Oc1ccc(CO[N+](=O)[O-])cc1)c1ccccc1`, the growth in the assay with NCI-H23 lung is -71.1% (active); in the assay with NCI-H226 lung, -96.5% (active); in the assay with NCI-H322M lung, -88.1% (active); in the assay on HOP-62 NSCLC it was -86.5% (active); with NCI-H460 lung, -65.3% (active); in the assay with HOP-92 NSCLC, -88% (active). Also, the growth in the assay on NCI-H522 lung was -67.2% (active); with A549/ATCC NSCLC, -9.66% (active); with 786-0 renal, -87.7% (active); with COLO 205 colon, -74.2% (active).
On to `O=C(NCCCN1CCCCC1)c1ccc(-c2nc3ccc4[nH]ncc4c3c3c2CCCC3)cc1`, for which the growth is 49.3% in the assay on NCI-H23 lung; 63.8% with NCI-H226 lung; 51.7% in the assay on NCI-H322M lung; 47.6% in the assay with HOP-62 NSCLC; 24.9% in the assay with NCI-H460 lung; 46.2% with HOP-92 NSCLC. Besides, the growth in the assay with NCI-H522 lung is 42.8%; in the assay with A549/ATCC NSCLC, 26.6%; with 786-0 renal, 44.3%; in the assay with COLO 205 colon, 60.9%.
`COc1cc(-c2nn(-c3cccc(NC(=O)CCN4CCN(C)CC4)c3)cc2-c2ccncc2)ccc1Cl`: the growth in the assay on NCI-H23 lung is 42.5%; in the assay with NCI-H226 lung, 67.7%; with NCI-H322M lung, 37.5%; in the assay on HOP-62 NSCLC, 24.6%; in the assay on NCI-H460 lung it was 14.9%; in the assay on HOP-92 NSCLC, 22.7%. In addition, the growth is -6.1% (active) in the assay on NCI-H522 lung, 30.7% in the assay with A549/ATCC NSCLC, 12.2% in the assay on 786-0 renal and -31.6% (active) in the assay with COLO 205 colon.
On to `CCOC(=O)CC1CSC(c2cccc(Cl)c2)=N1` (stereo not given), for which the growth with NCI-H23 lung is 94.6%; in the assay on NCI-H226 lung it was 113%; in the assay on NCI-H322M lung, 93.3%; in the assay on HOP-62 NSCLC, 111%; with NCI-H460 lung, 108%; with HOP-92 NSCLC, 119%. The growth with NCI-H522 lung was 101%; with A549/ATCC NSCLC, 95.3%; in the assay on 786-0 renal it was 84.8%; in the assay with COLO 205 colon, 120%.
Turning to `CC1(C)C(N)=Nc2cc(OCCCN3Cc4ccc(OCCc5cn(CC(=O)N6CCC(CCN7CCCC7)CC6)nn5)cc4C3)c(OCC3CC3)cc21`, the growth with NCI-H23 lung is 98.2%; in the assay on NCI-H226 lung it was 108%; with NCI-H322M lung, 102%; in the assay on HOP-62 NSCLC, 95.4%; with NCI-H460 lung, 105%; in the assay on HOP-92 NSCLC it was 81.3%. For the same compound, the growth with NCI-H522 lung is 101%; in the assay on A549/ATCC NSCLC, 100%; in the assay on 786-0 renal, 99.6%; in the assay with COLO 205 colon, 108%.
Take `O=C(Nc1ccc2ccccc2c1)c1cc2ccccc2cc1O`: the growth in the assay on NCI-H23 lung was 81.5%; in the assay on NCI-H226 lung, 91.6%; in the assay on NCI-H322M lung, 75.7%; in the assay on HOP-62 NSCLC, 98.8%; in the assay on NCI-H460 lung it was 85.4%; with HOP-92 NSCLC, 63.7%. The growth in the assay with NCI-H522 lung is 62.6%; in the assay with A549/ATCC NSCLC, 84.6%; in the assay with 786-0 renal, 85.6%; in the assay on COLO 205 colon, 110%.
For `Cc1n(Cc2ccc3ccccc3c2)c(Cl)c(Cl)[n+]1Cc1ccc2ccccc2c1`, the growth in the assay with NCI-H23 lung was 25.6%; in the assay on NCI-H226 lung, 47.1%; in the assay with NCI-H322M lung, 76.2%; in the assay with HOP-62 NSCLC, 59.6%; in the assay with NCI-H460 lung, 33.5%; in the assay on HOP-92 NSCLC, -11.3% (active). Further, the growth in the assay on NCI-H522 lung is 16.9%; with A549/ATCC NSCLC, 81.4%; in the assay on 786-0 renal, 50.2%; in the assay with COLO 205 colon, -46.6% (active).
Consider `N#CSc1c[nH]c2ccc(/C=C/C(=O)/C=C(/C=C/c3ccc4[nH]cc(SC#N)c4c3)OB(F)F)cc12`, for which the growth is -28.3% (active) with NCI-H23 lung; -66.1% (active) in the assay on NCI-H226 lung; 94.9% in the assay on NCI-H322M lung; 14.7% in the assay on HOP-62 NSCLC; 3.07% (active) in the assay on NCI-H460 lung; -74.1% (active) with HOP-92 NSCLC. Moreover, the growth in the assay on NCI-H522 lung was -69.7% (active); in the assay with A549/ATCC NSCLC, 4.65% (active); with 786-0 renal it was -46.5% (active); in the assay on COLO 205 colon it was -63.9% (active).
As for `CC1(C)C(N)=Nc2cc(OCCCCN3Cc4ccccc4C3)c(OCC3CC3)cc21`, the growth was 80.3% in the assay on NCI-H23 lung; 79.6% in the assay on NCI-H226 lung; 79.9% in the assay on NCI-H322M lung; 85.6% with HOP-62 NSCLC; 75.2% in the assay on NCI-H460 lung; 103% in the assay with HOP-92 NSCLC. The growth with NCI-H522 lung is 64.2%; in the assay on A549/ATCC NSCLC, 79.5%; with 786-0 renal, 64.8%; in the assay on COLO 205 colon it was -62.7% (active).
Regarding `CC(=O)c1nn(-c2ccccc2)/c(=N/N=Cc2cn(-c3ccccc3)nc2-c2cc3ccccc3oc2=O)s1`, the growth in the assay with NCI-H23 lung was 109%; with NCI-H226 lung, 105%; with NCI-H322M lung, 93.2%; with HOP-62 NSCLC, 101%; in the assay on NCI-H460 lung it was 117%; in the assay with HOP-92 NSCLC, 94.7%. Besides, the growth in the assay with NCI-H522 lung is 95.6%; in the assay on A549/ATCC NSCLC, 102%; in the assay on 786-0 renal, 105%; with COLO 205 colon it was 117%.
